Several values for one entry are separate records, joined by “and”; a condition that tells them apart may be missing. Equal values may be shown once. Activity calls are given as the source filed them. The call rests on the fitted dose curve; in most records, active means well fitted inhibition curve with a large enough effect; inconclusive means small, poorly fitted or top-dose-only effect; inactive means flat fitted curve, though single readings scatter.

The test can be described thus: Quantitative high throughput screen for delayed death inhibitors of the malarial parasite plastid, 48 hour incubation. Conditions: P. falciparum in erythrocytes, luciferase growth. From the text:
NIH Molecular Libraries Probe Production Network [MLPCN] NIH Chemical Genomics Center [NCGC] MLPCN Grant: R21 NS059500 Assay Provider: David Fidock and Eric Ekland, Columbia University The goal of this screen is to discover new antimalarial compounds that act by inhibiting the development of the apicoplast in the malarial parasite Plasmodium falciparum. The biochemical processes that make this organelle essential for erythrocytic stage parasites are not well understood. However, antibiotics, such as azithromycin and tetracycline, which target the apicoplast translational machinery, have a potent antimalarial effect. […] We have developed a cell-based assay that measures parasite growth based on the expression of an integrated copy of a firefly luciferase reporter. To detect small molecules that cause this 'delayed death' phenotype, erythrocytes infected with the luciferase-expressing parasites were incubated with compounds for either one or two generations, corresponding to 48 and 96 hours, respectively. Compounds that inhibit parasite growth in the second generation, but not the first, should be enriched in antimalarials that target the apicoplast. Growth inhibition is detected by a decrease in luciferase activity
Four microliters of culture medium (RPMI 1640 with 0.5% w/v Albumax (GIBCO), 24 mM sodium bicarbonate and 10 ug/mL gentamycin) were dispensed by a Multi-drop Combi into white solid 1536-well plates (Grenier) and 23 nL compound was added by a pin tool. Four microliters of infected erythrocytes (2% hematocrit, 0.1% parasitemia final concentration) in culture medium were dispensed and the plates incubated for 48 hours at 37 C in 5% CO2. Two microliters of luciferase detection reagent was added and luminescence was detected by a ViewLux (PerkinElmer) reader
Turning to `Cc1noc(C)c1NC(=O)Nc1ccc2c(c1)C(=O)N(C(C)C)C[C@@H](C)[C@H](CN(C)S(=O)(=O)c1ccc(F)cc1)OCCCC[C@H](C)O2`, the Potency is 63.4 nM (active) and 1.59 µM (active). The value for `C[C@@H]1CCCCO[C@@H](CN(C)Cc2ccc(F)cc2)[C@H](C)CN([C@@H](C)CO)C(=O)c2cc(NC(=O)Nc3ccccc3)ccc2O1` was 4000 nM (active); that for `C[C@@H]1CN(C)C(=O)c2cc(NC(=O)Nc3ccccc3)ccc2O[C@@H](C)CCCCO[C@@H]1CN(C)S(=O)(=O)c1ccc(F)cc1` was 1260 nM (active); that for `C[C@@H]1CN([C@@H](C)CO)C(=O)c2cc(Nc3nc4ccccc4o3)ccc2O[C@@H](C)CCCCO[C@H]1CN(C)S(=O)(=O)c1ccc(F)cc1` was 1590 nM (active).

For `COCOC[C@H](C)N1C[C@@H](C)[C@H](CN(C)S(=O)(=O)c2ccc(F)cc2)OCCCC[C@H](C)Oc2ccc(NC(=O)Nc3ccccc3)cc2C1=O`, the Potency is 10 nM (active).

In the case of `C[C@@H]1CN([C@@H](C)CO)C(=O)c2cc(NC(=O)Nc3ccccc3)ccc2O[C@@H](C)CCCCO[C@H]1CN(C)C(=O)OC(C)(C)C`, the Potency is 565 nM (active).

In the case of `C[C@@H]1CN(CCO[Si](C)(C)C(C)(C)C)C(=O)c2cc(NC(=O)Nc3ccccc3)ccc2O[C@@H](C)CCCCO[C@H]1CN(C)S(=O)(=O)c1ccc(F)cc1`, the Potency was 56.5 nM (active). The value for `C[C@@H]1CN(CCO)C(=O)c2cc(NC(=O)Nc3ccccc3)ccc2O[C@@H](C)CCCCO[C@H]1CN(C)S(=O)(=O)c1ccc(F)cc1` was 179 nM (active). In the case of `C=CCOC(=O)N(C)C[C@@H]1OCCCC[C@H](C)Oc2ccc(NC(=O)Nc3ccccc3)cc2C(=O)N([C@@H](C)CO)C[C@H]1C`, the Potency was 356 nM (active). Consider `C[C@@H]1CN([C@@H](C)CO)C(=O)c2cc(NC(=O)Nc3ccccc3)ccc2O[C@@H](C)CCCCO[C@H]1CN(C)Cc1ccc(C(F)(F)F)cc1`, for which the Potency was 1000 nM (active). The value for `C=CCOC(=O)N(C)C[C@@H]1OCCCC[C@H](C)Oc2ccc(NC(=O)Nc3ccccc3)cc2C(=O)N([C@H](C)COC(=O)c2ccccc2)C[C@H]1C` was 504 nM (active); that for `C[C@@H]1CCCCO[C@H](CN(C)C(=O)Nc2ccc(F)cc2)[C@H](C)CN([C@@H](C)CO)C(=O)c2cc(NS(=O)(=O)c3ccccc3)ccc2O1` was 356 nM (active); that for `Cc1noc(C)c1NC(=O)Nc1ccc2c(c1)C(=O)N([C@@H](C)CO)C[C@@H](C)[C@H](CN(C)S(=O)(=O)c1ccc(F)cc1)OCCCC[C@H](C)O2` was 126 nM (active). With `C[C@@H]1CN([C@@H](C)CO[Si](C)(C)C(C)(C)C)C(=O)c2cc(NC(=O)Nc3ccccc3)ccc2O[C@@H](C)CCCCO[C@H]1CN(C)S(=O)(=O)c1ccc(F)cc1`, the Potency is 1.1 nM (active). The value for `C[C@@H]1CN([C@@H](C)COC(C)(C)C)C(=O)c2cc(NC(=O)Nc3ccccc3)ccc2O[C@@H](C)CCCCO[C@H]1CN(C)S(=O)(=O)c1ccc(F)cc1` was 1.3 nM (active).

On to `C[C@@H]1CN([C@H](C)CO[Si](C)(C)C(C)(C)C)C(=O)c2cc(NC(=O)Nc3ccccc3)ccc2O[C@@H](C)CCCCO[C@H]1CN(C)S(=O)(=O)c1ccc(F)cc1`, for which the Potency is 225 nM (active). The value for `C[C@@H]1CN([C@@H](C)CO)C(=O)c2cc(NC(=O)Nc3ccccc3)ccc2O[C@@H](C)CCCCO[C@H]1CN(C)S(=O)(=O)c1ccccc1F` was 634 nM (active); that for `C[C@@H]1CN([C@@H](C)CO)C(=O)c2cc(NC(=O)Nc3ccccc3)ccc2O[C@@H](C)CCCCO[C@H]1CN(C)S(=O)(=O)c1ccc(C(F)(F)F)cc1` was 896 nM (active).

On to `C[C@@H]1CN([C@@H](C)CO)C(=O)c2cc(NC(=O)Nc3ccccc3)ccc2O[C@@H](C)CCCCO[C@H]1CN(C)S(=O)(=O)c1cccnc1`, for which the Potency was 2830 nM (active). Take `C[C@@H]1CN([C@@H](C)CO)C(=O)c2cc(NC(=O)Nc3ccccc3)ccc2O[C@@H](C)CCCCO[C@H]1CN(C)S(=O)(=O)c1cccc(F)c1`: the Potency was 10 nM (active). Take `C[C@@H]1CN([C@@H](C)COC(=O)C(C)(C)C)C(=O)c2cc(NC(=O)Nc3ccccc3)ccc2O[C@@H](C)CCCCO[C@H]1CN(C)S(=O)(=O)c1ccc(F)cc1`: the Potency was 11.3 nM (active). The value for `CC(C)NC(=O)Nc1ccc2c(c1)C(=O)N([C@@H](C)CO)C[C@@H](C)[C@H](CN(C)S(=O)(=O)c1ccc(F)cc1)OCCCC[C@H](C)O2` was 634 nM (active); that for `C=CCOC(=O)N(C)C[C@H]1OCCCC[C@H](C)Oc2ccc(NC(=O)Nc3ccccc3)cc2C(=O)N([C@@H](C)CO[Si](C)(C)C(C)(C)C)C[C@H]1C` was 283 nM (active).

With `C[C@@H]1CN([C@@H](C)COC(=O)c2ccccc2)C(=O)c2cc(NC(=O)Nc3ccccc3)ccc2O[C@@H](C)CCCCO[C@H]1CN(C)C(=O)OC(C)(C)C`, the Potency is 400 nM (active).

Turning to `COc1ccc(COCCN2C[C@@H](C)[C@H](CN(C)S(=O)(=O)c3ccc(F)cc3)OCCCC[C@H](C)Oc3ccc(NC(=O)Nc4ccccc4)cc3C2=O)cc1`, the Potency was 100 nM (active). For the compound `C[C@@H]1CN([C@@H](C)CO)C(=O)c2cc(NC(=O)Nc3ccccc3)ccc2O[C@@H](C)C/C=C\CO[C@H]1CN(C)S(=O)(=O)c1ccc(F)cc1`, the Potency is 356 nM (active).

Turning to `C[C@@H]1CN([C@@H](C)CO)C(=O)c2cc(N)ccc2O[C@@H](C)CCCCO[C@H]1CN(C)S(=O)(=O)c1ccc(F)cc1`, the Potency was 159 nM (active).

As for `C[C@@H]1CN([C@@H](C)CO)C(=O)c2cc(NC(=O)Nc3ccccc3)ccc2O[C@@H](C)C/C=C/CO[C@H]1CN(C)S(=O)(=O)c1ccc(F)cc1`, the Potency was 142 nM (active). The value for `C[C@@H]1CN([C@@H](C)COC(=O)c2ccccc2)C(=O)c2cc(NC(=O)Nc3ccccc3)ccc2O[C@@H](C)CCCCO[C@H]1CN(C)S(=O)(=O)c1ccc(F)cc1` was 63.4 nM (active). The value for `CC(C)N1C[C@@H](C)[C@H](CN(C)S(=O)(=O)c2ccc(F)cc2)OCCCC[C@H](C)Oc2ccc(NC(=O)Nc3ccccc3)cc2C1=O` was 17.9 nM (active); that for `COCCOCOC[C@H](C)N1C[C@@H](C)[C@H](CN(C)S(=O)(=O)c2ccc(F)cc2)OCCCC[C@H](C)Oc2ccc(NC(=O)Nc3ccccc3)cc2C1=O` was 11.3 nM (active); that for `COc1ccc(COC[C@H](C)N2C[C@@H](C)[C@H](CN(C)Cc3ccc(OC)cc3)OCCCC[C@H](C)Oc3ccc(NC(=O)Nc4ccccc4)cc3C2=O)cc1` was 565 nM (active). For `C[C@@H]1CN([C@@H](C)CN=[N+]=[N-])C(=O)c2cc(NC(=O)Nc3ccccc3)ccc2O[C@@H](C)CCCCO[C@H]1CN(C)S(=O)(=O)c1ccc(F)cc1`, the Potency was 3.6 nM (active).

The values above are taken from PubChem BioAssay AID504608 (National Center for Advancing Translational Sciences (NCATS), 2011).
